From PubChem BioAssay come the findings set out here.

Active and inactive are the calls of the source.

One assay deals with Albumin (Bos taurus) (UniProt P02769). The assay is described as follows: compounds binding labelled BSA control protein – biochemical, small-molecule microarray, Alexa647 label, 635/667 nm fluorescence, artefact control for SMM control protein annotation, profiling panel (AID 1118).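 Note: score merges 667 nm emission intensity and signal-to-noise per printed compound spot.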 To be noted: BSA-A647 binding, fluorescence 635 nm, higher = more signal.
Chain of Albumin (Bos taurus) (P02769 whole entry, looked up): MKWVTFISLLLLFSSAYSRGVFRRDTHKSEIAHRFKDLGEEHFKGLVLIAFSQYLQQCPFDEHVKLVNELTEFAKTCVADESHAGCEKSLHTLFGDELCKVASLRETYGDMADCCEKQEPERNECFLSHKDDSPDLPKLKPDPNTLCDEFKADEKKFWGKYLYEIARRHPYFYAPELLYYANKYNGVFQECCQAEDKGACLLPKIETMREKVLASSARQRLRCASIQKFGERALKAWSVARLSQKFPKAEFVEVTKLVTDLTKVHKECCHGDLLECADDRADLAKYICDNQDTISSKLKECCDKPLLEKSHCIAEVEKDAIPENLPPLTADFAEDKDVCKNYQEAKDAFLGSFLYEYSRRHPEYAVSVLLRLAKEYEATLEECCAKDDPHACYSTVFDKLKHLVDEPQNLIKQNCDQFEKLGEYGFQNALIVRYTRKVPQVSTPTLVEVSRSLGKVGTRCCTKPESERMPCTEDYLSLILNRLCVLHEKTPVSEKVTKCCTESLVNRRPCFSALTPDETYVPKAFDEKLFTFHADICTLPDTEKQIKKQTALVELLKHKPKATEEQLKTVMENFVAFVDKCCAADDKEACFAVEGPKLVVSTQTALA
Assay [1] can be described thus: probe aXIP binding to arrayed compounds – biochemical, NeuroSMM set, 635/667 nm fluorescence, primary screen (AID 1119).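 Note: probe is the protein aXip251-270 applied at 1 µg/mL to compound-printed slides; binding of probe to printed compounds measured as 667 nm fluorescence plus signal to noise.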 The conditions noted are these: small-molecule microarray, higher = more signal, called active from +8 up or from −8 down.
Assay [2] can be described thus: probe aNOTCH3 binding on compound microarray – biochemical, small-molecule microarray, 635/667 nm fluorescence, primary screen (AID 1120).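 Note: probe is a biotin-tagged antibody raised against NOTCH3 rather than NOTCH3 protein; score merges spot fluorescence near 667 nm with spot signal to noise.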 The conditions noted are these: higher = more signal.
Assay [3] in a line: probe aNOTCH2 binding on compound microarray – biochemical, small-molecule microarray, 635/667 nm fluorescence, primary screen (AID 1121).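 Note: score merges feature fluorescence read at 667 nm with its signal to noise.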 The conditions noted are these: higher = more signal.
Assay [4] deals with Carbonic anhydrase 2 (Homo sapiens) (UniProt P00918). The assay is described as follows: compounds binding carbonic anhydrase 2 – biochemical, small-molecule microarray, Alexa647-labelled CAII, profiling panel (AID 1122). The conditions noted are these: CAII-A647 binding fluorescence, higher = more signal.
Assay [5] in a line: COS7 lysate on small-molecule microarray, probe aHis, 635 nm (AID 1123).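 Note: z-score combines 667nm fluorescence intensity with signal-to-noise per printed compound spot.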 The conditions noted are these: COS7 cell lysate, fluorescence, higher = more signal.
Assay [6] in a line: probe aLAP1 signal on lysate-treated microarray – cell lysate, small-molecule microarray, COS7 lysate, primary screen (AID 1124).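 Note: lysate comes from COS7 cells expressing LAP1 and is applied at 0.3 µg/mL; score merges spot fluorescence near 667 nm with signal-to-noise over triplicate slides.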 The conditions noted are these: probe aLAP1, fluorescence, higher = more signal.
The subject of a further assay is Sam68 (KHDRBS1). The assay is described as follows: compounds binding KHDRBS1 protein – biochemical, small-molecule microarray, 635 nm fluorescence, primary screen (AID 1125).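 Note: score merges 667 nm channel intensity with signal to noise over triplicate slides.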 The conditions noted are these: higher = more signal.
Assay [7] concerns Chordin-like protein 2 (CHRDL2). The assay is described as follows: compounds binding chordin-like 2 – biochemical, small-molecule microarray, 635 nm fluorescence, primary screen (AID 1126).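 Note: printed compound slides probed with Chrdl2 protein at 4 µg/mL for 1 h at 4 C; score merges 667 nm emission intensity with signal to noise over three replicate slides.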 The conditions noted are these: fluorescence 635 nm, higher = more signal.
Assay [8] has as its target Concanavalin-A (Canavalia ensiformis) (UniProt P02866). Nature of the assay: compounds binding concanavalin A lectin – biochemical, small-molecule microarray, Alexa647 label, 635 nm, artefact control for SMM control protein annotation, primary screen (AID 1127).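 Note: z combines 667 nm emission intensity with signal-to-noise across three replicate slides.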 The conditions noted are these: ConA-A647 binding fluorescence, higher = more signal.
Assay [9] can be described thus: compounds binding Alexa647 anti-His antibody – biochemical, small-molecule microarray, 635 nm fluorescence, artefact control for SMM control protein annotation, primary screen (AID 1128).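 Note: score merges feature fluorescence with signal-to-noise for each printed compound spot.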 To be noted: higher = more signal.
The subject of assay [10] is Human papillomavirus type 1a E7 protein (residues 1-88). The assay is described as follows: HPV1a E7 small-molecule binders, primary screen, biochemical, small-molecule microarray, residues 1-88, 635 nm (AID 1129). The conditions noted are these: small-molecule microarray binding, fluorescence 635 nm; higher = more signal.
The target in assay [11] is Focal adhesion kinase 1 (Homo sapiens) (UniProt Q05397). The assay is described as follows: PTK2 protein binding on printed compound slides – biochemical, small-molecule microarray, 635/667 nm fluorescence, BSA, DTT, primary screen (AID 1130).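 Note: composite of spot emission at 667 nm and signal to noise over triplicate slides.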 The conditions noted are these: 635 nm fluorescence, higher = more signal.
Chain of Focal adhesion kinase 1 (Homo sapiens) (Q05397 whole entry, looked up): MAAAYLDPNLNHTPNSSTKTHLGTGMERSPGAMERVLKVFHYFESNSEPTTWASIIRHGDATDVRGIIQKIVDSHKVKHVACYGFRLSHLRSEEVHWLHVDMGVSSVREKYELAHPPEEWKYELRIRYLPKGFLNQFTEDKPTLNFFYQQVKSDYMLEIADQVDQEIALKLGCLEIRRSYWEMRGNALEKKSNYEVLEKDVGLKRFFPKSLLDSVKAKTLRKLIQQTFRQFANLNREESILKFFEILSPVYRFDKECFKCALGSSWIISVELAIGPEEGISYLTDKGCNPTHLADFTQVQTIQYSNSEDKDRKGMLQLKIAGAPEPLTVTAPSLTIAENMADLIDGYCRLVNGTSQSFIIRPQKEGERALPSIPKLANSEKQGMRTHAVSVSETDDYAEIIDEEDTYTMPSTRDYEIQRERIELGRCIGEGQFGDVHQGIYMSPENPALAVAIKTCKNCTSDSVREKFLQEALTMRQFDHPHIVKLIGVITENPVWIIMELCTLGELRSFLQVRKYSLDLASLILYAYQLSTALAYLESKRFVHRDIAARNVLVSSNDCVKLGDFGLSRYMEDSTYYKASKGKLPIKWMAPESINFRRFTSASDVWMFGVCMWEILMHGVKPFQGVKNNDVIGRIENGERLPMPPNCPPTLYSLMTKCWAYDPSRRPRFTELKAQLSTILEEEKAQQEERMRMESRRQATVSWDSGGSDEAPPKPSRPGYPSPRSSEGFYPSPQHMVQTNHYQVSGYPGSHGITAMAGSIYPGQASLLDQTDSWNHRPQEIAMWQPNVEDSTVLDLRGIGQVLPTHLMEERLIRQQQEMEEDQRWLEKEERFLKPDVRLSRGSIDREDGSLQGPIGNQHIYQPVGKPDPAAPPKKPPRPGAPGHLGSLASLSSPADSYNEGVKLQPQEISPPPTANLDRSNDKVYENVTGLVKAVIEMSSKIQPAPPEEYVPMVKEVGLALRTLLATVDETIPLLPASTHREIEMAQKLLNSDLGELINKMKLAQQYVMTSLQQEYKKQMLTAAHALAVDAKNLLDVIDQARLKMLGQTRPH
Assay [12] has as its system Fibrinogen (Alexa647-labelled). Nature of the assay: Alexa647-fibrinogen binding to printed small molecules – biochemical, small-molecule microarray, 635/667 nm fluorescence, artefact control for SMM control-protein annotation, profiling panel (AID 1131).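 Note: z-score merges 667 nm fluorescence with per-spot signal-to-noise over triplicate slides.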 The conditions noted are these: fibrinogen-A647 binding fluorescence, higher = more signal.
The target in assay [13] is Follistatin (Homo sapiens) (UniProt P19883). The assay is described as follows: FST protein binding to printed compounds – biochemical, small-molecule microarray, 635/667 nm fluorescence, primary screen (AID 1132). The conditions noted are these: 635 nm fluorescence, higher = more signal.
Chain of Follistatin (Homo sapiens) (P19883 whole entry, looked up): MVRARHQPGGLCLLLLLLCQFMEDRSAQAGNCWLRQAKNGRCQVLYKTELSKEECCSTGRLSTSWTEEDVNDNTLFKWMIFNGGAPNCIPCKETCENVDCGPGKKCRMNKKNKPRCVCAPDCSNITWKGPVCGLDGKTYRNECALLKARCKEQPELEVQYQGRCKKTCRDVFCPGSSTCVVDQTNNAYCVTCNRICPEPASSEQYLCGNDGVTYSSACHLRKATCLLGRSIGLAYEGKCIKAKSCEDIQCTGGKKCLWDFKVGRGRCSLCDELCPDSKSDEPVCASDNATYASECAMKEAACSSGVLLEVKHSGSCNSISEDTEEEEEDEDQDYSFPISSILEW
In assay [14] the target is Fibroblast growth factor 2 (Homo sapiens) (UniProt P09038). The assay is described as follows: basic fibroblast growth factor binding to printed compounds – biochemical, small-molecule microarray, 635/667 nm fluorescence, primary screen (AID 1133). To be noted: FGF2, fluorescence 635/667, higher = more signal.
Chain of Fibroblast growth factor 2 (Homo sapiens) (P09038 whole entry, looked up): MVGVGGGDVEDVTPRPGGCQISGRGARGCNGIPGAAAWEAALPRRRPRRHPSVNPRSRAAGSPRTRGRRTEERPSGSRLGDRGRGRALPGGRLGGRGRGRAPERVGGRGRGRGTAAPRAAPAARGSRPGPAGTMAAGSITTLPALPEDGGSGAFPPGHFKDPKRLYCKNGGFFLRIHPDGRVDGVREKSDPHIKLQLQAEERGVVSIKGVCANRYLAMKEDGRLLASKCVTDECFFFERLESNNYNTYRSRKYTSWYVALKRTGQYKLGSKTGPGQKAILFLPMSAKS
Assay [15] in a line: JC-1 mitochondrial potential readout, lung cancer cells – cell-based, A549, JC-1 fluorescence, basal, 24 h, 100 nL, profiling panel (AID 1138).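 Note: A549 lung adenocarcinoma cells under basal conditions with no added stimulus; test concentration not given here.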 To be noted: higher = more signal.
For the next assay, the system named is Lefty1. The assay is described as follows: Lefty1 protein binding to printed compounds – biochemical, small-molecule microarray, 635/667 nm fluorescence, primary screen (AID 1139). The conditions noted are these: fluorescence 635/667, higher = more signal.
For assay [16], the system named is wheat germ agglutinin (Triticum aestivum), Alexa647-labelled. The assay is described as follows: Alexa647-WGA lectin binding to printed small molecules – biochemical, small-molecule microarray, 635/667 nm fluorescence, artefact control for SMM control-protein annotation, profiling panel (AID 1140).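 Note: score merges 667 nm feature emission with signal to noise over triplicate slides.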 To be noted: WGA-A647 binding, 635 nm fluorescence, higher = more signal.

In assay [17] the target is Luciferin 4-monooxygenase (Photinus pyralis) (UniProt P08659). Nature of the assay: inhibition of purified Photinus pyralis luciferase – biochemical, luminescence, purified enzyme, 2006 set, primary screen (AID 1141).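 Note: cell-free assay with purified firefly luciferase at 100 ng per well in PBS; test concentration not given here.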 To be noted: purified firefly luciferase, SteadyGlo luminescence, 30 min; higher = more signal, called active from +8 up or from −8 down.
Chain of Luciferin 4-monooxygenase (Photinus pyralis) (P08659 whole entry, looked up): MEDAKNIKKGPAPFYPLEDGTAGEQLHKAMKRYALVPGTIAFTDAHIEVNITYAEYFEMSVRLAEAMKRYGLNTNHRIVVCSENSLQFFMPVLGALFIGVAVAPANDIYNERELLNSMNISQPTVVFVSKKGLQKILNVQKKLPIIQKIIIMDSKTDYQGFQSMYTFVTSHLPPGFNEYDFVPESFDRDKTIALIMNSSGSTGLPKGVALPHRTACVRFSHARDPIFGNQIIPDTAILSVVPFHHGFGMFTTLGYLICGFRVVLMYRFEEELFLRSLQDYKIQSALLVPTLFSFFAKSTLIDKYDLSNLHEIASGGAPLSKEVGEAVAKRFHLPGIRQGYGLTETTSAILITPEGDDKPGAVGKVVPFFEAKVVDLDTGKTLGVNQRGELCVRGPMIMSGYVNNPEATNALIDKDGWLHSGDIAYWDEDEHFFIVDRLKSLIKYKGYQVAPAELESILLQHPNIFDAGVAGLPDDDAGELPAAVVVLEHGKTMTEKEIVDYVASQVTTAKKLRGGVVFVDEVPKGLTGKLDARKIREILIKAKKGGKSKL

Chain of Concanavalin-A (Canavalia ensiformis) (P02866 whole entry, looked up): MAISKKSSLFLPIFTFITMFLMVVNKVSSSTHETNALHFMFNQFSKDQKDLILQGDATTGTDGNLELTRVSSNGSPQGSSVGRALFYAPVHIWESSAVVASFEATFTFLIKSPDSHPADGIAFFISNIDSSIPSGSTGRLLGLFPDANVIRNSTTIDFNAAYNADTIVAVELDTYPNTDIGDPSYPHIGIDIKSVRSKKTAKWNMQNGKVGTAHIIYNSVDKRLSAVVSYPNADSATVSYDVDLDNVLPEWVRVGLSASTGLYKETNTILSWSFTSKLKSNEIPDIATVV

With `CO[C@H]1COC(=O)[C@H](C)COC(=O)[C@@H](OCc2ccccc2)C=C[C@@H]1C`, the composite z-score was 0.0996 in the assay with Albumin (Bos taurus); -0.141 in assay [2]; -0.12 in assay [3]; -0.342 in assay [4]; -0.051 in assay [5]; -0.181 in assay [6]. Also, the composite z-score in the assay on Sam68 (KHDRBS1) is 0.207; in [7], 0.225; in assay [8], 0.233; in [9] it was -0.49; in assay [10] it was -1.09; in assay [11] it was -0.317. Besides, the composite z-score in assay [12] was -0.534; in [13] it was 0.139; in assay [14] it was 0.496; in the assay on Lefty1 it was 0.613; in [16] it was -0.49. In addition, in assay [1], the composite Z-score is 0.976 (inactive). The z-score was 0.877 in assay [15] and -1.56 (inactive) in assay [17].

Turning to `C=CC[C@@H]1C=C[C@H](ON=C[C@@H](NS(=O)(=O)c2ccc(C)cc2)[C@H](C)C=CCC(=O)OC)[C@@H](CO)O1`, the composite z-score with Albumin (Bos taurus) is 0.766; in [2], 0.0232; in assay [3], -0.0393; in assay [4], -0.277; in [5], -0.327; in assay [6] it was 0.0555. Moreover, the composite z-score in the assay on Sam68 (KHDRBS1) is -0.483; in assay [7], 0.487; in assay [8], -1.58; in assay [9], 1.34; in assay [10], -0.205; in assay [11] it was -0.0954. Moreover, the composite z-score in [12] is -0.193; in assay [13] it was 0.774; in [14], 0.349; in the assay on Lefty1, 0.625; in [16] it was 0.511. Besides, in assay [1], the composite Z-score was 0.819 (inactive). Moreover, the figures for the z-score in assay [15] and in [17] were -0.0376 and 1.18 (inactive), respectively.

With `COC(=O)CC=C[C@@H](C)[C@@H](C=NOC(C)CN1CCCc2nc(C)c(C)cc21)NS(=O)(=O)c1ccc(C)cc1` (stereo not given in full), the composite z-score is -0.515 in the assay with Albumin (Bos taurus); 0.033 in assay [2]; 0.0098 in assay [3]; -0.19 in assay [4]; 0.726 in [5]; 0.416 in assay [6]. Besides, the composite z-score with Sam68 (KHDRBS1) is 1.14; in assay [7], 0.641; in [8] it was 0.0308; in assay [9] it was 2.64; in assay [10], 0.549; in assay [11], 0.299. For the same compound, the composite z-score in assay [12] is 0.451; in assay [13] it was 0.789; in assay [14] it was 0.533; in the assay on Lefty1 it was 0.765; in assay [16], 0.11. Also, the composite Z-score in assay [1] is 0.964 (inactive). In addition, the z-score in assay [15] was 0.835; in [17], 0.679 (inactive).

Regarding `CC(C)=NO[C@@H](C)c1cn([C@H](CO)Cc2ccccc2)nn1`, the composite z-score was 0.015 with Albumin (Bos taurus); 0.145 in assay [2]; -0.0375 in [3]; 0.138 in assay [4]; 0.398 in [5]; 0.224 in assay [6]. The composite z-score was 0.863 with Sam68 (KHDRBS1); 0.655 in assay [7]; 0.65 in assay [8]; 0.554 in [9]; 0.598 in assay [10]; -0.17 in assay [11]. For the same compound, the composite z-score in [12] was 0.17; in assay [13] it was 0.238; in assay [14] it was 0.239; in the assay on Lefty1, 0.542; in assay [16], 0.237. Moreover, the composite Z-score in [1] was 0.374 (inactive). In addition, the z-score in assay [15] was -0.0312; in assay [17] it was -2 (inactive).

With `CCCC[C@H]1CN2[C@@H](CC[C@@H](C)[C@@H]2c2ccc(Br)cc2)C(=O)O1`, the composite z-score was 0.738 with Albumin (Bos taurus); -0.137 in assay [2]; -0.183 in [3]; 0.397 in assay [4]; 0.615 in [5]; 1.59 in assay [6]. Besides, the composite z-score with Sam68 (KHDRBS1) is 1.29; in assay [7], 0.549; in assay [8] it was 0.764; in assay [9], 0.256; in assay [10] it was 1.17; in assay [11] it was 0.307. Also, the composite z-score in assay [12] amounted to 0.831; in [13], 0.53; in assay [14] it was 0.198; with Lefty1, 0.326; in assay [16], 0.542. The composite Z-score in assay [1] is 0.689 (inactive). For the same compound, the z-score in assay [15] is 0.962; in assay [17] it was -2.12 (inactive).

Consider `CC(C)CON=C1C[C@@H](O)[C@@H](O)[C@@H]2[C@@H]3C(=O)N(C(C)(C)C)C(=O)[C@@H]3CC[C@@H]12`, for which the composite z-score with Albumin (Bos taurus) is -0.708; in [2], -0.157; in [3], -0.14; in assay [4], -0.488; in assay [5] it was -0.75; in assay [6], -0.0854. In addition, the composite z-score in the assay with Sam68 (KHDRBS1) was 0.845; in assay [7], 1.5; in assay [8] it was -1.21; in [9], -0.587; in assay [10], -0.537; in assay [11], -0.577. For the same compound, the composite z-score in [12] was -0.766; in [13], 1.39; in assay [14], 1.46; in the assay on Lefty1, 1.51; in assay [16], -0.804. In addition, the composite Z-score in assay [1] is 0.11 (inactive). In addition, the z-score was -0.832 in assay [15] and 0.444 (inactive) in [17].

For `CO[C@@H]1COC(=O)[C@@H]2CCCN2C(=O)[C@@H](C)COC(=O)CCC[C@H]1C`, the composite z-score with Albumin (Bos taurus) was 0.379; in assay [2], 0.109; in [3], -0.16; in assay [4] it was -0.126; in assay [5], 0.0072; in [6] it was 0.557. Moreover, the composite z-score with Sam68 (KHDRBS1) was 1.27; in assay [7] it was 0.438; in assay [8], -0.0031; in [9], 0.176; in assay [10] it was 0.0997; in assay [11], 0.154. For the same compound, the composite z-score in [12] is 0.482; in assay [13], 0.529; in assay [14], 0.264; in the assay on Lefty1, 0.486; in assay [16], 0.2. In addition, in assay [1], the composite Z-score is 0.305 (inactive). Moreover, the z-score in assay [15] was -0.601; in assay [17], 0.173 (inactive).

As to `CC(=O)OC[C@H]1O[C@H](CC=NOC(C)CN2CCCc3nc(C)c(C)cc32)C=C[C@@H]1OC(C)=O` (stereo not given in full), the composite z-score was -0.0846 with Albumin (Bos taurus); 0.0591 in assay [2]; 0.0032 in [3]; 0.0124 in assay [4]; 0.0855 in assay [5]; 0.53 in assay [6]. For the same compound, the composite z-score is 1.2 in the assay with Sam68 (KHDRBS1); 1.15 in assay [7]; -0.152 in [8]; 1.42 in assay [9]; 0.507 in assay [10]; 0.246 in assay [11]. Besides, the composite z-score in [12] is 0.145; in [13] it was 0.803; in assay [14] it was 0.684; with Lefty1 it was 0.947; in assay [16], -0.0862. The composite Z-score in [1] was 1.01 (inactive). Moreover, the values for the z-score in assay [15] and in [17] were -0.221 and 0.767 (inactive), respectively.
